Consider ten molecules from PubChem BioAssay (Tox21).

Records with an inconclusive call do not appear. Unmarked numbers belong to inactive results. Active and inactive are the calls of the source. Unless noted, calls come from the whole dose curve.

Experiment [1] has as its target Peroxisome proliferator-activated receptor delta (Homo sapiens) (UniProt Q03181). The experiment is described as follows: qHTS assay to identify small molecule agonists of the peroxisome proliferator-activated receptor delta (PPARd) signaling pathway (AID 743212). In short, it runs like this:
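Beta-lactamase reporter readout: a ratiometric FRET signal from the LiveBLAzer substrate after 2 h at room temperature. Compound exposure at 37 °C in PPARδ-bla HEK293H cells driven by an upstream activator sequence.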
A general note: In qHTS, concentration-response curves come from the screen itself.

Experiment [2] addresses Bile acid receptor (Homo sapiens) (UniProt Q96RI1). Briefly: qHTS assay to identify small molecule antagonists of the farnesoid-X-receptor (FXR) signaling pathway (AID 743217; active = well fitted inhibition curve with a large enough effect in the signal ratio in the repeat runs, not every such curve was filed as active; the % refers to the signal ratio; note: potency is the fitted concentration of half-maximal effect). A digest of the protocol:
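Read-out: beta-lactamase FRET fluorescence (LiveBLAzer B/G substrate, 2 h, room temperature) in GeneBLAzer FXR-UAS-bla HEK 293T cells. Compounds were co-dosed with 50 uM chenodeoxycholic acid (final) and incubated 16 h at 37 °C.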

The target is the same in experiment [3]. Briefly: qHTS assay to identify small molecule agonists of the farnesoid-X-receptor (FXR) signaling pathway (AID 743220; active = well fitted activation curve with a large enough effect in the signal ratio in the repeat runs, not every such curve was filed as active; the % refers to the signal ratio). In short, it runs like this: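 FXR-UAS-bla HEK 293T cells carrying a UAS-driven beta-lactamase reporter were plated for 5 h at 37C/5% CO2, then exposed to DMSO-dissolved Tox21 10K compounds for 16 h at 37C. A LiveBLAzer B/G FRET substrate was loaded for 2 h at room temperature before fluorescence reading.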

Experiment [4] deals with Vitamin D3 receptor (Homo sapiens) (UniProt P11473). The experiment is described as follows: qHTS assay to identify small molecule agonists of the vitamin D receptor (VDR) signaling pathway (AID 743222). In short, it runs like this:
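Beta-lactamase reporter readout (LiveBLAzer B/G FRET, 2 h RT) in VDR-bla cells after 16 h compound treatment at 37C, 5% CO2; cells pre-incubated 4 h before pin transfer of DMSO solutions.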

Experiment [5] can be described thus: qHTS assay to identify small molecule agonists of the vitamin D receptor (VDR) signaling pathway - cell viability counter screen (AID 743224; active = well fitted curve in the direction sought with a large enough effect in the repeat runs; an effect the other way counts as inactive or inconclusive; note: series mostly up to about 63 µM; nearly all actives have a fitted effect of over 50% in size). In short, it runs like this: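 Cytotoxicity counter screen: VDR-bla cells, 16 h compound exposure at 37C, 5% CO2; CellTiter-Glo luminescence, 30 min RT, same wells as bla read.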
Experiment [6] can be described thus: qHTS assay to identify small molecule agonists of the NFkB signaling pathway - cell viability counter screen (AID 1159515). Note: series mostly up to about 61 µM; nearly all actives have a fitted effect of over 55% in size. A digest of the protocol:
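ME-180 NFkB-bla cells, 2,000/well; overnight attach; compound 5 hr, 37 C/5% CO2; LiveBLAzer substrate 1.5 hr RT; then CellTiter-Glo in same wells, 30 min RT, luminescence read.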

Experiment [7] is described as follows: qHTS assay to identify small molecule agonists of the endoplasmic reticulum stress response signaling pathway (AID 1159516; active = well fitted activation curve with a large enough effect in the signal ratio in the repeat runs, not every such curve was filed as active; the % refers to the signal ratio). A digest of the protocol: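 HeLa ESRE-bla reporter line; cpd 5 h, 37 C/5% CO2; LiveBLAzer B/G FRET substrate 2 h RT; ex 405, em 460/530 nm.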
Experiment [8] can be described thus: qHTS assay to identify small molecule agonists of the endoplasmic reticulum stress response signaling pathway - cell viability counter screen (AID 1159517).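 Note: HeLa cells carrying an ER stress response element beta-lactamase reporter; series mostly up to about 61 µM; nearly all actives have a fitted effect of over 50% in size.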 A digest of the protocol: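 ESRE-bla HeLa cells (1,500/well) were plated overnight at 37 C and exposed to compounds for 5 hr. After the 2 hr beta-lactamase substrate read, CellTiter-Glo went into the same wells, and luminescence was read after 30 min at room temperature.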

Experiment [9] has as its target Nuclear receptor ROR-gamma (Homo sapiens) (UniProt P51449). The experiment is described as follows: qHTS assay to identify small molecule antagonists of the retinoid-related orphan receptor gamma (ROR-gamma) signaling pathway (AID 1159521; active = well fitted curve in the direction sought with a large enough effect in the repeat runs; an effect the other way counts as inactive or inconclusive; note: nearly all actives have a fitted effect of over 50% in size; note: potency is the fitted concentration of half-maximal effect). In short, it runs like this: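 RORγ antagonism is scored from reduced reporter luminescence in Tet-on CHO cells. Induction used 1 uM final doxycycline hyclate for 16 h at 37 C, following a 2 h compound exposure.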

A short description of experiment [10]: qHTS assay to identify small molecule agonists of the AP-1 signaling pathway (AID 1159526).
A short description of experiment [11]: qHTS assay to identify small molecule agonists of the farnesoid-X-receptor (FXR) signaling pathway - cell viability counter screen (AID 743218; active = well fitted curve in the direction sought with a large enough effect in the repeat runs; an effect the other way counts as inactive or inconclusive; note: nearly all actives have a fitted effect of over 45% in size; note: potency is the fitted concentration of half-maximal effect). A digest of the protocol: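 Luminescence from CellTiter-Glo, read after 30 min at RT, reports viability of GeneBLAzer FXR-UAS-bla HEK 293T cells treated 16 h with compounds in the wells used for the beta-lactamase reporter.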

Experiment [12] has as its target Vitamin D3 receptor (Homo sapiens) (UniProt P11473). The experiment is described as follows: qHTS assay to identify small molecule antagonists of the vitamin D receptor (VDR) signaling pathway (AID 743223; active = well fitted inhibition curve with a large enough effect in the signal ratio in the repeat runs, not every such curve was filed as active; the % refers to the signal ratio). In short, it runs like this: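 Fluorescence from LiveBLAzer B/G FRET substrate, read after 2 h at room temperature, reflects beta-lactamase reporter activity in VDR-bla cells treated 16 h at 37C with compounds and agonist 1alpha,25-dihydroxyvitamin D3 (3 nM final).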

Experiment [13] in a line: qHTS assay to identify small molecule antagonists of the vitamin D receptor (VDR) signaling pathway - cell viability counter screen (AID 743225; active = well fitted curve in the direction sought with a large enough effect in the repeat runs; an effect the other way counts as inactive or inconclusive; note: nearly all actives have a fitted effect of over 50% in size; note: potency is the fitted concentration of half-maximal effect). In short, it runs like this:
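Cells (VDR-UAS-bla HEK 293T) are plated, rested 4 h at 37C, dosed with compound and 3 nM final 1-alpha,25-dihydroxy vitamin D3, and incubated 16 h. Viability is taken from CellTiter-Glo luminescence in the reporter wells.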

Experiment [14] is described as follows: qHTS assay to identify small molecule agonists of the AP-1 signaling pathway - cell viability counter screen (AID 1159525). Note: nearly all actives have a fitted effect of over 55% in size. Note: potency is the fitted concentration of half-maximal effect. A digest of the protocol: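 Intracellular ATP by Cell Titer Glo luminescence (30 min, RT) in the same ME-180 AP-1-bla wells after the 5 h compound exposure at 37 °C. Normalised to tetra n-octyl ammonium bromide and DMSO controls.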
Experiment [15] in a line: qHTS assay to identify small molecule agonists of the peroxisome proliferator-activated receptor delta (PPARd) signaling pathway - cell viability counter screen (AID 743211; active = well fitted curve in the direction sought with a large enough effect in the repeat runs; an effect the other way counts as inactive or inconclusive; note: nearly all actives have a fitted effect of over 55% in size). A digest of the protocol: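 Viability of GeneBLAzer PPARd UAS-bla HEK293H cells was assessed after 17 h compound incubation at 37C, using CellTiter-Glo reagent added after the reporter read and luminescence recorded 30 min later.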

Experiment [16] can be described thus: qHTS assay to identify small molecule antagonists of the farnesoid-X-receptor (FXR) signaling pathway - cell viability counter screen (AID 743221; active = well fitted cell-killing curve with a large enough effect in the repeat runs, not every such curve was filed as active; note: nearly all actives have a fitted effect of over 50% in size). In short, it runs like this:
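Quantitative HTS of the Tox21 10K library run in parallel with the beta-lactamase reporter read. HEK 293T cells carrying a UAS-driven bla reporter got compound and 50 uM CDCA (final) for 16 h; ATP-based luminescence followed.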

The nature of experiment [17]: qHTS assay to identify small molecule antagonists of the peroxisome proliferator-activated receptor delta (PPARd) signaling pathway - cell viability counter screen (AID 743213; active = well fitted curve in the direction sought with a large enough effect in the repeat runs; an effect the other way counts as inactive or inconclusive; note: nearly all actives have a fitted effect of over 50% in size). In short, it runs like this:
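PPARd-bla HEK293H cells (3000/well) got compound plus 300 nM L165041 agonist for 17 h at 37 C. Viability in the same wells came from CellTiter-Glo luminescence after 30 min at room temperature.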

The target in experiment [18] is Peroxisome proliferator-activated receptor delta (Homo sapiens) (UniProt Q03181). Briefly: qHTS assay to identify small molecule antagonists of the peroxisome proliferator-activated receptor delta (PPARd) signaling pathway (AID 743215; active = well fitted inhibition curve with a large enough effect in the signal ratio in the repeat runs, not every such curve was filed as active; the % refers to the signal ratio;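 note: cells stimulated with agonist L165041 at 300 nM final during compound exposure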; note: potency is the fitted concentration of half-maximal effect). In short, it runs like this:
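HEK293H GeneBLAzer PPARd UAS-bla reporter cells; cpd + L165041 300 nM final, 17 h 37 C; LiveBLAzer B/G FRET substrate 2 h RT; fluorescence intensity read-out. Antagonist mode.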

Experiment [19] is described as follows: qHTS assay to identify small molecule antagonists of the retinoid-related orphan receptor gamma (ROR-gamma) signaling pathway - cell viability counter screen (AID 1159520; active = well fitted curve in the direction sought with a large enough effect in the repeat runs; an effect the other way counts as inactive or inconclusive; note: nearly all actives have a fitted effect of over 50% in size). A digest of the protocol:
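Cytotoxicity was read from cellular ATP (CellTiter-Glo luminescence) after 16 hr at 37 C with 1 uM doxycycline induction. The inducer was added 2 hr after compound transfer to Tet-on ROR gamma CHO cells.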

The target in experiment [20] is Retinoic acid receptor RXR-alpha (Homo sapiens) (UniProt P19793). Briefly: qHTS assay to identify small molecule agonists of the RXR signaling pathway (AID 1159527). Note: nearly all actives have a fitted effect of over 35% in size. A digest of the protocol: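 qHTS of the Tox21 10K library in GeneBLAzer RXR-alpha HEK 293T cells carrying a beta-lactamase reporter […]; 16 hr treatment, 9-cis retinoic acid as agonist control, FRET read-out.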
Sequence of Retinoic acid receptor RXR-alpha (Homo sapiens) (P19793 whole entry, looked up): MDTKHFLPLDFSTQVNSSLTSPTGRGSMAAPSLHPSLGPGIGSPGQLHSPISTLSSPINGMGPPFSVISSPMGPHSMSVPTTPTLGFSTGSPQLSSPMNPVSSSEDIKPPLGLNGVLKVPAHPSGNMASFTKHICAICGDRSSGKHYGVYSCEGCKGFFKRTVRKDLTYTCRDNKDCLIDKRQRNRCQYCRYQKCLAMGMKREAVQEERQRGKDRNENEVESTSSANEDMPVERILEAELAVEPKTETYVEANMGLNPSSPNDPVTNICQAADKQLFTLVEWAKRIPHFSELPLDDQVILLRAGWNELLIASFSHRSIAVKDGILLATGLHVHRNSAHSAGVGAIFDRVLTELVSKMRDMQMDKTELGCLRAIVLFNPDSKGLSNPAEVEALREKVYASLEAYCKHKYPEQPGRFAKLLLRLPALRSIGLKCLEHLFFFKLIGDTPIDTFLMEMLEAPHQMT

Sequence of Peroxisome proliferator-activated receptor delta (Homo sapiens) (Q03181 whole entry, looked up): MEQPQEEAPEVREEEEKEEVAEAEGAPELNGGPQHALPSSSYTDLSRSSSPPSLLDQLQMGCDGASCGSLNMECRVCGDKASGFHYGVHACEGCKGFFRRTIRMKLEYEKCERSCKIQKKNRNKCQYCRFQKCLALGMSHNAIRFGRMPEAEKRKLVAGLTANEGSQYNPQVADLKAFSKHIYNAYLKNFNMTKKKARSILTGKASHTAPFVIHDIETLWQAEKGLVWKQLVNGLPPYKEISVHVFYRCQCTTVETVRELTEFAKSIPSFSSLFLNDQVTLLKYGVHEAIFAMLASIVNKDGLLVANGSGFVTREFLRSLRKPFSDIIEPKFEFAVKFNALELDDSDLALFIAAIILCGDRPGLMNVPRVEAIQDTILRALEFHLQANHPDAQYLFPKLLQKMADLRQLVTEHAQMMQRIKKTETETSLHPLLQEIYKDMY
Sequence of Vitamin D3 receptor (Homo sapiens) (P11473 whole entry, looked up): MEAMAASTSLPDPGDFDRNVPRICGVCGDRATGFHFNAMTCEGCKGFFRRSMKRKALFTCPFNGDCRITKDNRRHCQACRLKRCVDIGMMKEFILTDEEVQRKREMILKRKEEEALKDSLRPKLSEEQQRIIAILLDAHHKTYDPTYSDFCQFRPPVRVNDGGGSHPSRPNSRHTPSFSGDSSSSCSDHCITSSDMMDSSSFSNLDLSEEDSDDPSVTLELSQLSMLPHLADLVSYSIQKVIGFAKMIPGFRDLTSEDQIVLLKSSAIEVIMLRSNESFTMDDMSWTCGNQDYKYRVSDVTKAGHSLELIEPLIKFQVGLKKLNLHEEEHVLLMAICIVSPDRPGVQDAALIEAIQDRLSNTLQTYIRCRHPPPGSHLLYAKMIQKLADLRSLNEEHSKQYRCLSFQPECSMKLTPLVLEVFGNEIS
Sequence of Bile acid receptor (Homo sapiens) (Q96RI1 whole entry, looked up): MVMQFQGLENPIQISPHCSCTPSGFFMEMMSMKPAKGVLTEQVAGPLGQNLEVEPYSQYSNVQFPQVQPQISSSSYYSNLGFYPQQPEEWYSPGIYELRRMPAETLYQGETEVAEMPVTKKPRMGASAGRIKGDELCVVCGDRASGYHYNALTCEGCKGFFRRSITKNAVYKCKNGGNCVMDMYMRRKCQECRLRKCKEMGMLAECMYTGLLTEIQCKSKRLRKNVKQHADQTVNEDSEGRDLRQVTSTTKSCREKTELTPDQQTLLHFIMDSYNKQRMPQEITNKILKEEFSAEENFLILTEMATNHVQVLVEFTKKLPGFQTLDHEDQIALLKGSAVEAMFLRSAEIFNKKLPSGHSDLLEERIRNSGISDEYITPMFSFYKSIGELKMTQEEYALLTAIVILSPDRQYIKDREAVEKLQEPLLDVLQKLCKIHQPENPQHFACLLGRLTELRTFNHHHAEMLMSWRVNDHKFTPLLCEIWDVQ

In the case of `COc1c(C)c2c(c(O)c1C/C=C(\C)CCC(=O)OCCN1CCOCC1)C(=O)OC2`, the Potency result in experiment [1], in experiment [3], in [4], in experiment [5], in experiment [6] and in experiment [7] was “inactive” each time. Moreover, the Potency entry in experiment [8] and in [10] was “inactive” throughout. The Potency in experiment [2] is 1.5 µM (active); in experiment [9], 0.237 µM (active).

In the case of `CCCCCC(C)OC(=O)COc1ccc(Cl)c2cccnc12` (stereo unspecified), the Potency entry in [1], in experiment [11], in [3], in experiment [4], in experiment [12] and in experiment [13] was “inactive” each time. For the same molecule, the Potency entry in experiment [6], in experiment [7], in experiment [8] and in experiment [9] was “inactive” each time. Besides, the Potency in [14] is 34.7 µM (active).

For `CC[C@H](C)COC(=O)/C=C/c1ccc(N=Cc2ccc(OC)cc2)cc1`, the Potency result in [15], in [2], in experiment [11], in experiment [16], in experiment [6] and in experiment [7] was “inactive” in each case. For the same molecule, the Potency result in experiment [8] is “inactive”.

Take `COC1=C(OC)C(=O)C(CCCCCCCCCCO)=C(C)C1=O`: the Potency entry in experiment [17], in [11], in experiment [3], in experiment [16], in [4] and in experiment [6] was “inactive” in each case. In addition, the Potency entry in experiment [7] and in experiment [8] was “inactive” throughout. Also, the Potency is 26.6 µM (active) in experiment [18], 23.9 µM (active) in experiment [13] and 18.8 µM (active) in experiment [9].

For the molecule `CC1(C)CCC[C@]2(C)[C@H]3CC(=O)O[C@]3(C)CC[C@@H]12`, the Potency result in experiment [1], in experiment [17], in [18], in [11], in experiment [3] and in experiment [16] was “inactive” each time. Moreover, the Potency result in experiment [5], in experiment [13], in experiment [6], in experiment [7], in experiment [8] and in [9] was “inactive” in each case.

Regarding `O=[N+]([O-])c1ccc(O)cc1C(F)(F)F`, the Potency entry in experiment [1], in experiment [17], in experiment [18], in experiment [2], in experiment [11] and in [3] was “inactive” throughout. The Potency entry in [16], in experiment [4], in experiment [12], in experiment [6], in experiment [7] and in experiment [8] was “inactive” in each case. Moreover, the Potency entry in [14] and in [10] was “inactive” throughout. Besides, the Potency in [9] is 7.7 µM (active).

With `C=CC(C)(CCC=C(C)C)OC=O` (stereo unspecified), the Potency result in [15], in [1], in experiment [18], in [11], in experiment [12] and in experiment [5] was “inactive” each time. Also, the Potency result in [13], in [6], in experiment [7], in [19], in [9] and in [14] was “inactive” in each case. Further, the Potency entry in experiment [10] and in experiment [20] was “inactive” in each case.

Turning to `Nc1cc(Cl)c(O)c(Cl)c1`, the Potency entry in experiment [15], in experiment [11], in [16], in experiment [5], in experiment [13] and in [6] was “inactive” in each case. Further, the Potency result in [7] and in experiment [8] was “inactive” throughout.

Take `CN(C)CCN1CCN(c2cccc(Cl)c2)C1=O`: the Potency entry in experiment [15], in experiment [1], in experiment [17], in [18], in [11] and in experiment [16] was “inactive” in each case. Moreover, the Potency result in [12], in experiment [5], in [13], in experiment [6], in experiment [7] and in experiment [19] was “inactive” in each case. Also, the Potency result in experiment [9], in [14], in [10] and in experiment [20] was “inactive” throughout.

Turning to `O=c1[nH]c(=O)n([C@H]2C[C@H](O)[C@@H](CO)O2)cc1F`, the Potency entry in experiment [1], in experiment [18], in experiment [12], in experiment [13], in experiment [6] and in experiment [7] was “inactive” each time. The Potency entry in experiment [19], in experiment [9], in experiment [14], in experiment [10] and in [20] was “inactive” each time. In addition, the Potency in experiment [11] is 13.3 µM (active).
